TR-FRET SRC-2 ct: TR-FRET signal artefacts, primary screen, artefact control for PPARgamma SRC-2 agonist project, biochemical | TR-FRET artefact counter-screen; active compounds read high | TR-FRET ratio at 8 µM | actives 0.4% (n = 200,000); in the data active = TR-FRET ratio above about 2000
SRC3 TRFRET art: TR-FRET detection interference compounds, artefact control for PPARgamma SRC-3 recruitment agonists, biochemical, TR-FRET ratio; TR-FRET artefact counter-screen, PPARgamma/SRC-3 format; active compounds read high; actives 0.39% (n = 99,000); AID 1048, 2008; TR-FRET ratio at 8 µM; in the data active = TR-FRET ratio above about 2000
SRC1 TRFRET art: TR-FRET detection interference compounds, primary screen, artefact control for PPARgamma SRC-1 recruitment agonists, biochemical, TR-FRET emission ratio | TR-FRET detection artefact counter-screen; active compounds read high | TR-FRET ratio at 8 µM | actives 0.34% (n = 99,000); in the data active = TR-FRET ratio above about 2300
PPARg SRC3 recr: PPARgamma agonists recruiting SRC-3 coactivator, primary screen, biochemical | AID 731, 2007 | activation, % at 8 µM | actives 0.26% (n = 200,000) | biochemical PPARgamma/SRC-3 coactivator recruitment assay; in the data active = activation above about 23%
Target sequence (P37231 whole entry, looked up): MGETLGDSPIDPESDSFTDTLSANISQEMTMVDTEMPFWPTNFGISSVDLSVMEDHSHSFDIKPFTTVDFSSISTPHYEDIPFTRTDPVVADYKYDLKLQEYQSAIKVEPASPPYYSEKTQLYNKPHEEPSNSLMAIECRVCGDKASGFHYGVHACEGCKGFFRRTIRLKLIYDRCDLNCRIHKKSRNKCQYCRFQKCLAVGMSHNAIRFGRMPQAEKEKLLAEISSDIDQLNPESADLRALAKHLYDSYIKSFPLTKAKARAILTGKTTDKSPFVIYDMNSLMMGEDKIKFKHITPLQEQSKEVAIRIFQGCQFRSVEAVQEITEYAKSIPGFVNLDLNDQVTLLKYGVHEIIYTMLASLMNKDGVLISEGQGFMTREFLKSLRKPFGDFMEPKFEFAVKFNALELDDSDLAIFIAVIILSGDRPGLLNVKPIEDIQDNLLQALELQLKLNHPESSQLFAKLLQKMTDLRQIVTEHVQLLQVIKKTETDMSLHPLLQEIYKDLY
PPARg SRC1 recr: PPARgamma agonists recruiting SRC-1 coactivator, primary screen, biochemical | PPARgamma-SRC-1 coactivator recruitment biochemical assay | activation, % at 8 µM | actives 0.41% (n = 200,000) | AID 631, 2007; in the data active = activation above about 19%
PPARg SRC-2 ag: agonists of PPARg-SRC-2 recruitment, primary screen, biochemical, HTS. Peroxisome proliferator-activated receptor gamma (Homo sapiens), P37231. PPARgamma LBD-SRC-2 recruitment. activation, % at 8 µM. actives 0.34% (n = 200,000). AID 1032, 2008
PPARg SRC2 ag: agonists of PPARgamma SRC-2 coactivator recruitment, confirmation, biochemical, HTS; shares compounds with PPARg SRC3 recr; biochemical SRC-2 recruitment by PPARgamma; activation, % at 8 µM; actives 52% (n = 790); AID 1297, 2008
PPARg SRC1 ag: PPARgamma agonists recruiting SRC-1 coactivator, confirmation, biochemical; shares compounds with PPARg SRC3 recr; PPARgamma–SRC-1 coactivator recruitment biochemical assay; activation, % at 8 µM; actives 43% (n = 790); in the data active = activation above about 20%
PPARg SRC3 conf: PPARgamma-driven SRC-3 coactivator recruitment agonists, confirmation, biochemical; shares compounds with PPARg SRC3 recr; biochemical PPARgamma-SRC-3 coactivator recruitment, agonist mode; activation, % at 8 µM; actives 29% (n = 790); AID 1301, 2008; in the data active = activation above about 24%
A number is an active result; – = inactive; · = no result shown. Rows were chosen to be rich in hits. Some 0.9% of all compounds tested hit in one or more screens of this group. Rule as the data show it, unless noted: active = activation above about 22%; inactive = the rest.

SMILES | TR-FRET SRC-2 ct | SRC3 TRFRET art | SRC1 TRFRET art | PPARg SRC3 recr | PPARg SRC1 recr | PPARg SRC-2 ag | PPARg SRC2 ag | PPARg SRC1 ag | PPARg SRC3 conf
COc1cccc2cc(C(=O)C3=C(O)C(=O)N(Cc4ccco4)C3c3cccnc3)oc12 (stereo not drawn) | 2226 | · | · | 40.0 | 27.1 | 25.5 | 23.1 | – | –
CCOC(=O)c1c(NC(=O)C(C)Sc2cccc[n+]2[O-])sc2c1CCN(Cc1ccccc1)C2 (stereo not drawn) | – | – | – | – | – | – | · | · | ·
O=C(O)c1cccnc1SCC(=O)N1CCCCCC1 | – | · | · | – | 19.5 | – | – | – | –
C=CCn1c(=S)[nH]c2scc(-c3cccs3)c2c1=O | 3332 | 3585 | 3938 | 42.4 | 68.0 | 76.1 | 77.8 | 55.5 | 47.5
Oc1ccc(NCc2cccc(OCc3ccccc3)c2)cc1 | – | – | – | – | 24 | – | – | – | –
COCC(=O)NCc1ccc2c(c1)cc(C)n2C | – | – | – | – | – | – | · | · | ·
COc1ccc(NC(=O)c2ccc(COCC(F)(F)F)cc2)cc1OC | – | – | – | – | – | – | · | · | ·
Oc1cc2ccccc2cc1-c1n[nH]c(=S)n1Cc1ccco1 | – | – | – | – | 21.5 | – | – | – | –
CCOC(=O)c1cc(Br)c(=O)n2ccccc12 | 2044 | · | · | 32 | 32 | 39 | – | – | –
Cn1cccc1/C=C1\Cc2ccccc2C1=O | – | – | 2340 | – | – | 24.5 | – | – | –
COc1ccc(NC(=O)CSc2c3c(nc4ccccc24)CCCC3)c(OC)c1 | 1985 | – | – | – | 26 | 27 | 26 | – | –
Cc1cccc(N=C2NC(=O)S/C2=C\c2ccco2)c1 | – | – | 2337 | – | 21.5 | – | – | – | –
Cc1ccc(-c2nnc(NC3CCCCC3)c3ccccc23)cc1S(=O)(=O)N1CCN(C)CC1 | – | · | · | – | – | – | · | · | ·
COc1ccc(C=NC(CO)C(O)c2ccc([N+](=O)[O-])cc2)cc1 (stereo not drawn) | – | · | · | – | – | – | · | · | ·
CCOC(=O)COc1nc(N(C)C)nc(N(C)C)n1 | – | · | · | – | – | – | · | · | ·
COc1ccc(Nc2nc(N)nc(CN3CCN(c4ccc(F)cc4)CC3)n2)cc1 | – | – | 2427 | – | 24 | – | – | – | –
COc1ccc(-n2ncc3c(NC(C)C)ncnc32)cc1 | – | · | · | – | 18.9 | – | – | – | –
CCN(CC)S(=O)(=O)c1ccc(C(=O)NCc2ccc3c(c2)cc(C)n3C)cc1 | 4972 | · | · | 48.8 | 25.9 | 75.2 | 158.4 | 120.1 | 102.4
COC(=O)c1sc(N2C(=O)c3oc4ccccc4c(=O)c3C2c2cccs2)nc1C (stereo not drawn) | – | · | · | – | – | – | · | · | ·
CCN1C(=O)/C(=c2/s/c(=C3\SC(C)=C(C)N3CC)c(=O)n2CC)N(c2ccccc2)C1=S | – | · | · | – | – | – | · | · | ·
S=C(NCc1ccc2c(c1)OCO2)Nc1ccc2nsnc2c1 | 2840 | 3652 | 3812 | 56.4 | 61.4 | 90.9 | 22.6 | 28.0 | –
COc1ccc(CC(=O)Nc2nc(-c3cc(OC)ccc3OC)cs2)cc1 | – | – | – | – | – | – | · | · | ·
O=C(O)CC(NS(=O)(=O)c1ccc(Br)cc1)c1ccco1 (stereo not drawn) | – | · | · | – | – | – | · | · | ·
Cc1ccc(/C(N)=N/OC(=O)c2ccc3c(c2)OCO3)cc1 | – | – | – | – | – | – | · | · | ·

Screening data (PubChem BioAssay)
